These results are taken from PubChem BioAssay (Tox21).

A number with no mark means an inactive call. Records with an inconclusive call do not appear. Activity calls are given as the source filed them. Unless noted, calls come from the whole dose curve; as a rule, active = well fitted curve in the direction sought with a large enough effect in the repeat runs; inconclusive = weak or mixed curves; inactive = no such curve, though single readings can be large; an effect the other way counts as inactive or inconclusive.

A short description of assay [1]: qHTS assay to identify small molecule antagonists of the estrogen related receptor (ERR) signaling pathway from Tox21 library - cell viability counter screen (AID 1224834). Note: nearly all actives have a fitted effect of over 30% in size. An outline of the steps: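 Multiplexed viability counter screen in ERR cells: 17.5 h compound exposure at 37 C, CellTiter-Fluor added, 30 min at 37 C/5% CO2, fluorescence read.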
A general note: In qHTS, concentration-response curves come from the screen itself.

The target in assay [2] is Luciferin 4-monooxygenase (Photinus pyralis) (UniProt P08659). Briefly: qHTS assay to identify small molecule inhibitors of firefly luciferase (AID 1224835). Note: nearly all actives have a fitted effect of over 25% in size. The gist of the method: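 Quantitative HTS format; KM concentrations of both substrates. Purified P. pyralis FLuc activity quantified from luminescence images.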
The nature of assay [3]: qHTS assay to identify small molecule agonists of the constitutive androstane receptor (CAR) signaling pathway - cell viability counter screen (AID 1224836). Note: nearly all actives have a fitted effect of over 45% in size. An outline of the steps:
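Compound titrations (15 concentrations) went onto HepG2-CYP2B6-hCAR cells 4 h after seeding, alongside PK11195 at a final 0.75 uM; a 23 h, 37 C/5% CO2 incubation preceded CellTiter-Fluor viability measurement.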

Assay [4] in a line: qHTS assay to identify small molecule antagonists of the constitutive androstane receptor (CAR) signaling pathway - cell viability counter screen (AID 1224837). Note: nearly all actives have a fitted effect of over 45% in size. An outline of the steps: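 Read-out: CellTiter-Fluor fluorescence after 23 hr at 37 C/5% CO2. Cells: HepG2 double-stable for hCAR and CYP2B6-2.2kb. Compounds tested at 15 concentrations in the presence of CITCO, final concentration 50 nM.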

Assay [5] can be described thus: qHTS assay to identify small molecule antagonists of the estrogen related receptor signaling pathway with the pleiotropic PPARgamma coactivator (PGC) from Tox21 10K library - cell viability counter screen (AID 1224840; active = well fitted cell-killing curve with a large enough effect in the repeat runs, not every such curve was filed as active; note: nearly all actives have a fitted effect of over 40% in size). An outline of the steps: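 Fluorescence read-out of CellTiter-Fluor viability reagent, added after cells had been exposed to compound in DMSO for 17.5 h at 37 C; 30 min development at 37 C/5% CO2. Cells: PGC/ERR line, 2,000/well.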

Assay [6] addresses Thyrotropin receptor (Homo sapiens) (UniProt P16473). As to the kind of experiment: qHTS assay to identify small molecule agonists of the thyroid stimulating hormone receptor (TSHR) signaling pathway (AID 1224843; calls by dose curve; note: nearly all actives have a fitted effect of over 45% in size). An outline of the steps:
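Using 15 concentrations per compound in triplicate, cAMP production was monitored in TSHR-HEK293 cells after 30 min compound incubation at RT; HTRF reagents followed, with fluorescence intensity recorded after 1 h.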

The nature of assay [7]: qHTS assay to identify small molecule agonists of the hypoxia (HIF-1) signaling pathway - cell viability counter screen (AID 1224844; calls by dose curve; note: nearly all actives have a fitted effect of over 50% in size). An outline of the steps: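 CellTiter-Glo luminescence read-out, 30 min RT, taken in the same wells as the beta-lactamase HRE reporter assay; HRE-bla ME-180 cells, 0.5% dialyzed FBS, 17 hr compound treatment at 37C, 5% CO2.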
Assay [8] can be described thus: qHTS assay to identify small molecule agonists of H2AX (AID 1224845; active = well fitted activation curve with a large enough effect in the signal ratio in the repeat runs, not every such curve was filed as active; the % refers to the signal ratio). An outline of the steps:
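Wild-type CHO-K1 cells plated overnight, then exposed 3 hr at 37C to compounds at 15 concentrations (0.76% DMSO). Lysed, then HTRF anti-pH2AX(S139)-cryptate/anti-H2AX-d2 detection after 24 hr at room temperature; emissions 665 and 620 nm.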

Assay [9] can be described thus: qHTS assay to identify small molecule agonists of the hypoxia (HIF-1) signaling pathway (AID 1224846; active = well fitted activation curve with a large enough effect in the signal ratio in the repeat runs, not every such curve was filed as active; the % refers to the signal ratio). The gist of the method: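 Beta-lactamase FRET read-out (CCF4-AM substrate) from ME-180 cells carrying an HRE-driven bla reporter, after 17 hrs compound exposure at 37C/5% CO2. Cells were seeded at 2,000 per well in 0.5% dialyzed FBS medium and preincubated 5 hrs.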

Assay [10] in a line: qHTS assay to identify small molecule agonists of H2AX - cell viability counter screen (AID 1224847; calls by dose curve; note: top concentration of the series differs between compounds; nearly all actives have a fitted effect of over 30% in size). An outline of the steps: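 Read-out: CellTiter-Glo luminescence, 30 min RT. Cells: wild-type CHO-K1, 1000/well, 10% FBS, plated overnight at 37C. Treatment: 15 concentrations, 3 hr, 37C, 0.76% DMSO.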
The nature of assay [11]: qHTS RealTime-Glo MT Cell Viability Assay in HepG2 cells - 24 hour (AID 1224867). Note: nearly all actives have a fitted effect of over 50% in size. An outline of the steps:
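Compound treatment began 5 h after plating HepG2 cells (600/well) with NanoLuc luciferase and prosubstrate. Plates stayed at 37 C for 40 h; luminescence was captured at six time points, 0 h through 40 h.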

Assay [12] can be described thus: qHTS RealTime-Glo MT Cell Viability Assay in HEK293 cells - 32 hour (AID 1224868). Note: top concentration of the series differs between compounds; nearly all actives have a fitted effect of over 50% in size. The gist of the method:
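Quantitative high-throughput screen of the Tox21 10K library in HEK293: cells and RealTime-Glo reagents plated together, compound added at 5 h, luminescence monitored through 40 h at 37 C.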

The nature of assay [13]: A CellTox Green Cytotoxicity Assay to monitor cytotoxicity in HEK293 cells - 0 hour (AID 1224869). Note: nearly all actives have a fitted effect of over 50% in size. The gist of the method:
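Read-out: fluorescence of a cell-impermeant cyanine dye staining DNA of dead cells, proportional to cytotoxicity. HEK293, 600 cells/well with reagent, compound (23 nL DMSO) added after 5 h; reads at 0, 8, 16, 24, 32, 40 h.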

For assay [14], the target named is Nuclear receptor subfamily 1 group I member 3 (Homo sapiens) (UniProt Q14994). As to the kind of experiment: qHTS assay to identify small molecule antagonists of the constitutive androstane receptor (CAR) signaling pathway (AID 1224838).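 Note: HepG2 cells stably expressing hCAR with CYP2B6 luciferase reporter stimulated by CITCO; nearly all actives have a fitted effect of over 40% in size.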 An outline of the steps: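 Read-out: ONE-Glo luciferase luminescence after 30 min at room temperature. HepG2-CYP2B6-hCAR double-stable cells, compounds in 15-point titration plus 50 nM CITCO final, 24 h at 37 C/5% CO2.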

Assay [15] shares this target. Briefly: qHTS assay to identify small molecule agonists of the constitutive androstane receptor (CAR) signaling pathway (AID 1224839).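 For activation: HepG2 cells stably carrying human CAR and a CYP2B6 luciferase reporter.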 Note: nearly all actives have a fitted effect of over 15% in size. Note: potency is the fitted concentration of half-maximal effect. An outline of the steps:
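In this screen, CAR-driven CYP2B6 promoter activity is measured by luminescence in HepG2-CYP2B6-hCAR cells after 24 h with test compounds and 0.75 uM PK11195 (final concentration).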

The nature of assay [16]: qHTS assay to identify small molecule antagonists of the estrogen related receptor (ERR) signaling pathway from Tox21 library (AID 1224848). Note: nearly all actives have a fitted effect of over 50% in size. An outline of the steps:
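Tox21 10K compounds in DMSO tested for ERR pathway antagonism in NTP's ERR cell line; 18 h, 37 C exposure; ONE-Glo luminescence.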

The nature of assay [17]: qHTS assay to identify small molecule agonists of the estrogen related receptor (ERR) signaling pathway from Tox21 library (AID 1224849; calls by dose curve; note: nearly all actives have a fitted effect of over 15% in size). The note with it: ERR reporter cell line, ONE-Glo luciferase, 18 h; at 92.4 µM (top of the series) unless noted. An outline of the steps: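 Luminescence readout (ONE-Glo, 30 min RT) after 18 h compound exposure at 37 C of NTP-supplied ERR reporter cells; cells were plated 6 h before compound addition by pin tool.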

Assay [18] can be described thus: qHTS assay to identify small molecule agonists of the estrogen related receptor signaling pathway with the pleiotropic PPARgamma coactivator (PGC) from Tox21 10K library (AID 1224842). Note: nearly all actives have a fitted effect of over 15% in size. An outline of the steps:
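PGC/ERR reporter cells (NTP line) were seeded 2,000 per well, rested 6 h at 37 C/5% CO2, then pin-dosed with compounds in DMSO for 18 h at 37 C; luciferase read by One-Glo luminescence after 30 min at room temperature.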

Assay [19] is described as follows: qHTS assay to identify small molecule antagonists of the estrogen related receptor signaling pathway with the pleiotropic PPARgamma coactivator (PGC) from Tox21 10K library (AID 1224841; call rule not given here; note: potency is the fitted concentration of half-maximal effect). An outline of the steps: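 Luminescence read-out (One-Glo luciferase reagent, 30 min at room temperature) from PGC/ERR cells exposed to DMSO-dissolved test compounds for 18 h at 37 C; cells, 2,000 per well, had been preincubated 6 h before compound transfer.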
% is set by controls: 0 for no effect and ±100 for the full control effect.

Sequence of Luciferin 4-monooxygenase (Photinus pyralis) (P08659 whole entry, looked up): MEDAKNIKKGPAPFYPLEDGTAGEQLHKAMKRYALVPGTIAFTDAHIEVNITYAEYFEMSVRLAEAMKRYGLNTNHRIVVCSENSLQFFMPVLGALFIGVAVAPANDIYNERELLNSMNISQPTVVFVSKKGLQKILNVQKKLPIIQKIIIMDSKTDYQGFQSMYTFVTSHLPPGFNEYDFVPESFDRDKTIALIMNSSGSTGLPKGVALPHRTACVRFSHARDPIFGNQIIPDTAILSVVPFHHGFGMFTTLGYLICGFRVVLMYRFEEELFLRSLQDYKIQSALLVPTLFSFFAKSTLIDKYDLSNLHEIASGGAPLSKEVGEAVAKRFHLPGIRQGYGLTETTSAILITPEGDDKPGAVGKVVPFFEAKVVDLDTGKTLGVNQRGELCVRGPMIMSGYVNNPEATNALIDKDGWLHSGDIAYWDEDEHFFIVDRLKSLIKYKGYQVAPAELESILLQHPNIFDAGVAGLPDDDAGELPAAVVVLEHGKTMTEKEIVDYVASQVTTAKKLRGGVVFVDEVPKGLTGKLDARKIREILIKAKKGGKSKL
Sequence of Thyrotropin receptor (Homo sapiens) (P16473 whole entry, looked up): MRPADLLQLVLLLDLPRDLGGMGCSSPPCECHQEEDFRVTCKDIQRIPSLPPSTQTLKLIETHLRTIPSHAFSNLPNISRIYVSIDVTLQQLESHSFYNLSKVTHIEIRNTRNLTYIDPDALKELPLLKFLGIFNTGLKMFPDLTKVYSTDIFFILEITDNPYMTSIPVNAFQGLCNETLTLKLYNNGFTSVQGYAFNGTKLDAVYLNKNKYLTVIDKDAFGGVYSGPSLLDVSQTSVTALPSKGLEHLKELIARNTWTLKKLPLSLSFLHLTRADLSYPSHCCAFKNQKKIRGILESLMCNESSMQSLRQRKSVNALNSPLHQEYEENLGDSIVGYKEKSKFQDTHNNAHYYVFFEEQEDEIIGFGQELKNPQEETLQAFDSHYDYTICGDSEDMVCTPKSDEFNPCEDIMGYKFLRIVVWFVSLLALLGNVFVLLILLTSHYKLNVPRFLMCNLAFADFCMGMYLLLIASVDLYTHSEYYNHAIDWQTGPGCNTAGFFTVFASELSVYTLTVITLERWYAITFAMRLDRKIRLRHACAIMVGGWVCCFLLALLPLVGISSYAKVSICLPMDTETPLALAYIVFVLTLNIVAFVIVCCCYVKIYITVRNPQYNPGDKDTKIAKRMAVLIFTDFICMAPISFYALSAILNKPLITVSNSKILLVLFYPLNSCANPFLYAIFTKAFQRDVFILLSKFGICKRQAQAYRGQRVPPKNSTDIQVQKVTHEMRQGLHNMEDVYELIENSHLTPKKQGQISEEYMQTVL
Sequence of Nuclear receptor subfamily 1 group I member 3 (Homo sapiens) (Q14994 whole entry, looked up): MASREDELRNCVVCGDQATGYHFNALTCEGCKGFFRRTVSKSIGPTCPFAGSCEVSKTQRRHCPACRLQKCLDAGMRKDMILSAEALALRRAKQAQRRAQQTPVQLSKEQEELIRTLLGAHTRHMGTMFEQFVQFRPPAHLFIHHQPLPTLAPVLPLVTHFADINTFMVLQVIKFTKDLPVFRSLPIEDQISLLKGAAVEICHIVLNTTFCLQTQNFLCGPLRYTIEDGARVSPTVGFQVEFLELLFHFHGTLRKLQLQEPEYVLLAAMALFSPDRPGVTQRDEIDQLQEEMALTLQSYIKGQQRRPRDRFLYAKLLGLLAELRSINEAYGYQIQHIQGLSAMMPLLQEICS

For `CCCCCCC#N`, the Potency result in assay [1], in [2], in [3], in assay [4], in [5] and in assay [6] was “inactive” throughout. In addition, the Potency entry in assay [7], in [8], in assay [10], in assay [11], in assay [12] and in [13] was “inactive” in each case. Also, the call in assay [9] was inactive.

For the molecule `CC(C)N(CCC(C(N)=O)(c1ccccc1)c1ccccn1)C(C)C` (centres undefined), the Potency result in [1], in assay [3], in assay [4], in assay [14], in [15] and in [5] was “inactive” throughout. The Potency entry in [6], in [7], in assay [8], in [10], in [16] and in [11] was “inactive” in each case. In addition, the Potency entry in assay [12] is “inactive”. The activity change, positive = activation in assay [17] is 2.39% [at 42.5 µM].

As to `CCCCNP(N)(N)=S`, the Potency result in [1], in assay [2], in assay [3], in assay [4], in [5] and in [6] was “inactive” throughout. Moreover, the Potency entry in assay [8], in assay [10], in assay [11], in assay [12] and in assay [13] was “inactive” throughout. Also, the call in assay [9] was inactive.

Consider `O=C1c2ccccc2C(=O)C1C(=O)C(c1ccccc1)c1ccccc1`, for which the Potency entry in assay [2], in assay [3], in assay [4], in assay [14], in assay [15] and in [5] was “inactive” throughout. Besides, the Potency result in assay [18], in assay [6], in assay [10], in [11] and in assay [12] was “inactive” in each case. Also, in assay [17], the activity change, positive = activation was -7.49% [at 42.5 µM].

Turning to `CCOP(=S)(Oc1ccc([N+](=O)[O-])cc1)c1ccccc1` (centres undefined), the Potency entry in assay [2], in assay [3], in assay [4], in [14], in [5] and in assay [19] was “inactive” throughout. The Potency entry in assay [18], in [7], in [8], in assay [16], in [11] and in assay [12] was “inactive” in each case. The Potency entry in [13] is “inactive”. Further, the molecule was called inactive in assay [9]. The activity change, positive = activation in assay [17] is 24.4% (active).

As to `CC(C)O.CC(C)O.OCCN(CCO)CCO.OCCN(CCO)CCO.[Ti]`, the Potency entry in assay [2], in assay [3], in [4], in assay [14], in [5] and in assay [6] was “inactive” each time. Besides, the Potency entry in assay [7], in assay [8], in [11], in [12] and in assay [13] was “inactive” in each case. The result in assay [9] was inactive.

For `C=CCCl`, the Potency entry in [2], in assay [3], in [4], in [14], in assay [15] and in [5] was “inactive” in each case. The Potency result in assay [6], in assay [7], in assay [8], in assay [10], in assay [11] and in assay [12] was “inactive” each time. For the same molecule, the Potency result in assay [13] is “inactive”. The molecule was called inactive in assay [9].

As for `COP(=S)(Oc1cc(Cl)c(Br)cc1Cl)c1ccccc1` (centres undefined), the Potency result in [2], in assay [3], in [4], in assay [5], in assay [18] and in assay [8] was “inactive” throughout. In addition, the Potency entry in assay [11] and in [13] was “inactive” throughout. Also, the results for the Potency in [15] and in assay [19] were 30.6 µM (active) and 54.5 µM (active), respectively. In addition, the molecule was called inactive in assay [9]. In addition, the activity change, positive = activation in assay [17] is -31.4%.
